# Bioassay records from PubChem.
# In the library only some 10% were active in any assay of this set; here they are far more common.
# Lamin A splicing: changes lamin A minigene splicing in HeLa cells; AID 1487; HeLa LMNA splicing GFP/RFP minigene ratio, 48 h; actives 0.01% (n = 200,000); Potency, µM (titrated, usually from 46.1 µM), for the others: at the highest dose ratio change, negative = inhibition, usual class: inhibitors; active = well fitted inhibition curve with a large enough effect in the signal ratio, with a control signal flat, not every such curve was filed as active; inconclusive = small, poorly fitted or top-dose-only effect, or effect the other way, or a change in a side signal; the % refers to the signal ratio; note: potency is the fitted concentration of half-maximal effect
#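 Read-out is the ratio of GFP to DsRed2 object intensity, acquired by 488 nm laser-scanning cytometry on HeLa lamin A-EGFP minigene reporter cells. Compound incubation 48 hrs at 37 °C in Opti-MEM with 2% FBS; DMSO 0.5% final.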
# HPGD inh: blocks human HPGD enzyme activity; purified HPGD, NADH fluorescence kinetic, PGE2 substrate; Potency, µM, without a hit: at the top dose activity change, negative = inhibition, hits mostly inhibitors; actives 4.3% (n = 150,000); note: potency is the fitted concentration of half-maximal effect
#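 20 nM HPGD preincubated 15 min at room temperature with compound in 50 mM Tris-HCl pH 8, 0.01% Tween 20. Started with 1 mM NAD+ and 30 uM prostaglandin E2; NADH fluorescence (360/450 nm) read 5 times over 30-s intervals, last minus first.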
# ALDH1A1 inh: ALDH1A1 (human) enzyme inhibition; P00352; Purified ALDH1A1, NADH fluorescence, propionaldehyde substrate; Potency, µM (highest dose often 75.3 µM), inactives show at the top dose activity, negative = inhibition, hits mostly inhibitors; actives 7.3% (n = 220,000);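 note: potency is the fitted concentration of half-maximal effect; plate controls were no enzyme wells and a reference inhibitor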
# Target sequence (P00352 whole entry, looked up): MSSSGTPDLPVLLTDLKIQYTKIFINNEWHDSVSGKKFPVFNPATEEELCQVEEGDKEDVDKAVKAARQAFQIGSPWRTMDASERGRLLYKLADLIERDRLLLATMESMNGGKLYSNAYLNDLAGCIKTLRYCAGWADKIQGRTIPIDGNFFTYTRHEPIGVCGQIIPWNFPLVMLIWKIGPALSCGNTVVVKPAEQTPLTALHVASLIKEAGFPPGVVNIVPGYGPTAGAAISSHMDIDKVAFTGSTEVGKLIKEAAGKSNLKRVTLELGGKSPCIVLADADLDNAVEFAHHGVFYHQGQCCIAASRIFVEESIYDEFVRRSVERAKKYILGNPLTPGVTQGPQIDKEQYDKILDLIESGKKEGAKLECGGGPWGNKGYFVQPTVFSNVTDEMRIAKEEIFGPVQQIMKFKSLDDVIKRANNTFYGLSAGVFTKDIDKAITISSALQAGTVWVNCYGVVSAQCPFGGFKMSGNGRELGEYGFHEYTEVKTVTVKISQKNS
# PNC assembly inh: inhibitors of perinucleolar compartment assembly | actives 3.1% (n = 140,000) | activity change (PNC), negative = inhibition, % at 10 µM | PC3M PTB-GFP, PNC prevalence imaging, 16 h; stronger effect = lower value;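 active = readout at or below -70, meaning at least 70% loss of cells showing the perinucleolar compartment, a nuclear body marking cancer cells; inconclusive = readout between -30 and a set limit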;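 note: plate controls were DMSO wells for no effect and camptothecin positive control wells for full effect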
#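 Compounds are pinned in duplicate onto adhered PC3M cells stably expressing GFP-tagged PTB and incubated 16 h at 37 C. Cells are then fixed, nuclei stained with Hoechst, and PNC-positive cells counted.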
# ALOX12 inhib: 12-hLO (ALOX12) enzyme inhibition; Potency, µM (top dose mostly 57.1 µM), inactives show top-dose activity change, negative = inhibition, hits mostly inhibitors; P18054; actives 0.12% (n = 150,000); purified 12-hLO, xylenol orange hydroperoxide absorbance; AID 1452; active = well fitted inhibition curve with a large enough effect; inconclusive = small, poorly fitted or top-dose-only effect; note: potency is the fitted concentration of half-maximal effect; nearly all actives have a fitted effect of over 55% in size
#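 Purified human 12hLO (150 nM final) was preincubated with compounds for 15 min at room temperature in 25 mM Hepes pH 7.0, 0.01% Triton X-100, then reacted with 40 uM arachidonic acid for 30 min. Hydroperoxide was detected with ferrous iron/xylenol orange.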
# Active calls of the source: *; ? = inconclusive; / = no result shown; [ ] = dose if it differs, or a comment. Unless noted, calls come from the whole dose curve; as a rule, active = well fitted inhibition curve with a large enough effect (not every such curve was filed as active); inconclusive = small, poorly fitted or top-dose-only effect, or another doubt; inactive = no such curve, though single readings can be large or run the other way. Unless noted, % is set by controls: 0 for no effect and ±100 for the full control effect.
SMILES,Lamin A splicing,HPGD inh,ALDH1A1 inh,PNC assembly inh,ALOX12 inhib
Cc1cccc(C)c1OCC(=O)Nc1cccc(NC(=O)c2ccco2)c1,?,-20%,?,-119*,0%
CCC(C(=O)OC)n1cnc2c(nnn2-c2cccc(Cl)c2)c1=O (configuration not stated),12%,20µM*,-7%,40,1%
CCCn1c(C)nc2c(NCCOC)nc(C)nc21,/,0%,3%,/,-1%
Cc1ccc(/C=C2\SC(=S)N(/N=C/c3cc([N+](=O)[O-])ccc3O)C2=O)o1,/,/,7.1µM*,/,/
CCc1ccccc1NC(=O)Cn1cc(C(=O)c2ccc(Cl)cc2)c(=O)c2ccc(C)nc21,-3%[46 µM],/,/,/,/
CCN1CCN(C(C)C(=O)Nc2c(C)n(C)n(-c3ccccc3)c2=O)CC1 (configuration not stated),?,-3%,22µM*,27,-6%
CC1CCN(c2c(NCC3CCC(C(=O)Nc4ccccn4)CC3)c(=O)c2=O)CC1 (configuration not stated),-2%,22µM*,7%,-119*,-1%
O=C(Oc1ccc2c(c1)OCO2)c1cc2c(s1)CCC2,?,22µM*,-14%,?,-10%
CCOC(=O)c1cccc(NC(=O)N2CC(CC)Sc3ccccc32)c1 (configuration not stated),-3%[46 µM],/,/,/,/
O=C(Nc1ccc(O)c2c(=O)cc(-c3ccccc3Cl)oc12)c1ccccc1Cl,11%,-2%,12%,57,3%[0.00818 µM]
C[C@@H](CS(=O)(=O)Cc1ccccc1)C(N)=O,/,-13%,0%[13.5 µM],/,-2%[11.4 µM]
CCCCNC(=O)Cn1c(=O)cc(C)c2c(C)nn(-c3cccc(Cl)c3C)c21,5%[46 µM],/,/,/,/
Cc1ccc(S(=O)(=O)Cn2nnnc2C(C)N2CCN(C(=O)c3ccco3)CC2)cc1 (configuration not stated),4%,-5%,25µM*,-2,-7%
COc1cc(/C=C(/C#N)c2nc3ccccc3c(=O)[nH]2)ccc1O,14%,14µM*,-1%,-25,0%
O=C(NCc1ccccc1Cl)C(=O)NCC1OCCN1S(=O)(=O)c1cccs1 (configuration not stated),-14%[46 µM],/,14µM*,/,/
CCN(CC)S(=O)(=O)c1ccc2c(c1)nc(CCC(=O)O)n2CC,12%[46 µM],/,6%,/,/
CCOC(=O)c1cc2c(C)n(-c3ccc(OCC)cc3)c(C)c2cc(C(=O)OCC)c1=O,-7%,-4%,26%,16,1%
CCOc1ccc(NC(=S)N(CCN2CCOCC2)Cc2ccc3c(c2)CCCN3CC)cc1,/,/,13µM*,/,/
O=C(COc1ncnc2scc(-c3ccc(F)cc3)c12)NCc1ccco1,14%,-18%,?,-29,-11%
Cc1cc(Cc2cc(C)c(N)cc2C)c(C)cc1N,/,/,22µM*,/,/
COc1ccccc1CNc1nc(-c2ccccc2CN(C)C)nc2ccccc12,?,-5%,-2%,/,2%
CN(Cc1ccccc1)C(=O)CCC(=O)N(C)Cc1ccccc1,0%,-9%,-3%,-7,-3%
CCn1c(=O)c2cc(C(=O)N(C)c3ccccc3F)sc2c2ccccc21,/,/,25µM*,/,/
CCSC[C@@H](N)C(=O)O,/,-4%,-4%[13.5 µM],/,-3%[11.4 µM]
CC(C)CNC(=O)c1cc([N+](=O)[O-])ccc1N1CCCCC1,-4%,-9%,0%,50,-3%
SMILES,Lamin A splicing,HPGD inh,ALDH1A1 inh,PNC assembly inh,ALOX12 inhib
COc1ccccc1N1CCN(CCCNC(=O)Nc2ccccc2C)CC1,12%,1%,7%,34,0%
CC1C(c2ccccc2)N(C)C(c2ccccc2)CC1(O)c1ccccc1 (configuration not stated),?,-20%,2%,?,-2%
COc1ccc(C(=O)c2ccc(N(C)C)cc2)c(OC)c1,?,-11%,-16%,?,-8%
O=C(O)CCC/C=C\C[C@@H]1CO[C@H](C(F)(F)F)O[C@@H]1c1ccccc1O,/,-11%,11%,/,-4%
COCCSc1nnc(NC(=O)Cc2ccccc2OC)s1,-2%,-16%,22µM*,27,5%
COc1ccc(NC(=O)c2ncoc2-c2ccco2)cc1Cl,13%[46 µM],/,/,/,/
N#CCC(=O)Nc1ncn(Cc2ccccc2Cl)n1,-14%,-3%,?,-81*,-2%
CCN1CCCc2cc(CN(CCN3CCOCC3)C(=S)Nc3ccc(OC)cc3)ccc21,-3%[46 µM],/,?,/,/
CCCSCCCNC(=O)c1ccc2c(c1)sc1nc(-c3ccc(OCC)cc3)cn12,-1%[46 µM],/,/,/,/
CN1CCN(C(=O)Cn2c(-c3cccs3)cc3ccccc32)CC1,-9%[46 µM],/,/,/,/
COC(=O)CSc1ccccc1C(=O)OC,-7%,-30%,-1%,6,11%
COc1cccc(C(=O)Nc2nc(C)cs2)c1,-4%,?,8%,18,-6%
CCc1ccccc1NC(=O)C1CCCN(c2ncnc3onc(C)c23)C1 (configuration not stated),7%[46 µM],/,/,/,/
Oc1ccc(-c2csc(-c3ccccc3)n2)cc1O,?,28µM*,?,?,13µM*
O=C(Nc1ccccc1C(=O)N1CCOCC1)c1cccc(S(=O)(=O)N2CCCC2)c1,5%,-2%,-6%,-90*,6%
CCN(CC)c1ccc(/C=C2/SC(=O)N(C(C)C)C2=O)o1,?,-20%,2.5µM*,?,-3%
COc1ccc(N2CCN(CCCNC(=O)C3COc4ccc(OC)cc4C3)CC2)cc1 (configuration not stated),-7%[46 µM],/,/,/,/
Cc1nn2c(CN(C(=O)CN3CCOCC3)c3ccccc3)nnc2c2ccccc12,0%,-3%,18µM*,-21,-1%
C=CCN1C(=O)CSc2ccc(C(=O)NCc3cccs3)cc21,?,/,8.9µM*,/,/
O=C(CSc1nnc(-c2ccc3c(c2)OCCO3)o1)N1CCCC1,1%,-25%,25µM*,-22,4%
COc1ccc(C)cc1-n1nnnc1SCC(=O)NNC(=O)c1ccc([N+](=O)[O-])cc1,-4%,-19%,3.2µM*,-22,-4%
COc1ccc(/C=C2/N=C3CCCCCN3C2=O)cc1OC,1%,-10%,28µM*,-19,-7%
O=C(CN(Cc1cccs1)S(=O)(=O)c1ccc(S(=O)(=O)N2CCCCC2)cc1)Nc1ccccc1,?,-6%,9%,19,-3%
Cc1ccc(-c2nnc3sc(CCc4ccccc4)nn23)cc1,-2%,14µM*,3.5µM*,-19,-3%
Cc1ccc(Cn2nnc3c(=O)n(Cc4cc(C)ccc4C)cnc32)cc1,-3%,4µM*,6%,15,-1%
COc1ccc2nc(SCc3nc(N)nc(Nc4ccccc4)n3)[nH]c2c1,?,-19%,7.9µM*,?,-4%
Cc1cc(NC(=O)c2ccc3c(c2)C(=O)N(Cc2ccccc2)C3=O)no1,/,/,-1%,/,/
OCCN1CCN(C(c2ccc(Cl)cc2Cl)c2sc3nc(-c4ccco4)nn3c2O)CC1 (configuration not stated),-12%[46 µM],/,/,/,/
Cc1cc(C=O)c(C)n1-c1ccc(Oc2ccc([N+](=O)[O-])cn2)cc1,?,-11%,10µM*,-118*,1%
S=c1[nH]nc(Cc2ccc(Br)cc2)n1/N=C/c1ccc(Cl)cc1,-31%[46 µM],/,28µM*,/,/
